Source: article PMC4336329 (PLoS ONE, 2015)
About 14,000 (4.5%) of roughly 310,000 compounds showed an effect of 50% or more. Effects have a minus sign here. The sample as a whole holds a higher share of strong results than the screen did.

Target: human ether-à-go-go-related gene (hERG) potassium channel (human, UniProt Q12809)
Assay: primary screen, population patch clamp on CHO cells stably expressing hERG; higher = less effect of the substance
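Note: peak tail current of the secondary pulse compared with the same well before compound.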

Chain of human ether-à-go-go-related gene (hERG) potassium channel (Q12809 whole entry, looked up): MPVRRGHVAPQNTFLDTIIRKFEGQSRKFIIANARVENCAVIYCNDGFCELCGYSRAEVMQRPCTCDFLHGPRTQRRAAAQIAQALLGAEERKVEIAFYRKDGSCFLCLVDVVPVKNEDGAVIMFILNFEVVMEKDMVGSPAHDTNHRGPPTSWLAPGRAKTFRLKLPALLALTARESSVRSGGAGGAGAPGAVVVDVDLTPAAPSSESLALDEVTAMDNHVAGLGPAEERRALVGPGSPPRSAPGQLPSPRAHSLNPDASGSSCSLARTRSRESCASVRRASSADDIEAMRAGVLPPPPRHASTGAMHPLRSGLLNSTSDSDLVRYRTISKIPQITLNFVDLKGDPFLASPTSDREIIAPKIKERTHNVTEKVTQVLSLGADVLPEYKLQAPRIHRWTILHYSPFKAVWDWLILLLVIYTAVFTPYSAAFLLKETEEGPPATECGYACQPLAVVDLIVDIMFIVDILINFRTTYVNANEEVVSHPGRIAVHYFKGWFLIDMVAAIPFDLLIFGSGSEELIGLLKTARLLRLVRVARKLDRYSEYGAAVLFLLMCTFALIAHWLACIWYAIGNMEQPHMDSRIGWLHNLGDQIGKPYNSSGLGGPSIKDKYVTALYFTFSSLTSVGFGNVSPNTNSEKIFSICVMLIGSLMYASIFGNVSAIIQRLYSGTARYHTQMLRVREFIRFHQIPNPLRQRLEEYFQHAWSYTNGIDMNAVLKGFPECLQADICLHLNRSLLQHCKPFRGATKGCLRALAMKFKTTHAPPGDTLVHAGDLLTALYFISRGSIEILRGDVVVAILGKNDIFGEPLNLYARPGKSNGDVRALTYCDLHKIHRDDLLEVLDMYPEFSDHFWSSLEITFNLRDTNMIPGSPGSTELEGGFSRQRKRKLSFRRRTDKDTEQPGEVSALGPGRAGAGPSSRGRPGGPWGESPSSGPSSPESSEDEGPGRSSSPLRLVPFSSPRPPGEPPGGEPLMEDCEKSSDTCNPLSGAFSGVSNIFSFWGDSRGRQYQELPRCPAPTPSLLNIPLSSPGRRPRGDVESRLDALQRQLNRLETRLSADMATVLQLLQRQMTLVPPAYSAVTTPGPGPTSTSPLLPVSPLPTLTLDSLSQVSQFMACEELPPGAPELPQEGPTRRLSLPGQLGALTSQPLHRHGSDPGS

Compound | hERG current change (%, negative = inhibition) at 10uM [%]
O=C(Oc1ccc2ccccc2c1)c1ccco1 | 5.27
O=C(OCC(=O)N1CCc2ccccc2C1)c1ccc(Cl)c([N+](=O)[O-])c1 | -20.7
Cc1cc(N2CCCC2)nc2c(C)cccc12 | -21.6
C=CCC(O)(CC=C)CNC(=O)c1ccc(OC)c(OC2CCN(C(C)=O)CC2)c1 | 14.9
Cc1c(C=O)c2ccccc2n1Cc1ccc(F)cc1 | -43.1
OCCOCCn1c(-c2ccccc2)nc(=S)c2c1CCCC2 | 9.34
COc1ccccc1/C=C/CN1CCC(n2nccc2NC(=O)CCc2ccccc2)CC1 | -86.1
Cc1ccc(C(=O)Nc2cccc(C(F)(F)F)c2)cc1NC(=O)c1nccnc1N | 8.61
CCOC(=O)c1c(N2CCN(c3ccccc3)CC2)cc(C)nc1C.O=C([O-])C(=O)[O-] | -72
Cc1cccc(OC(C)C(=O)N2CCCN(C)CC2)c1C (stereo not drawn) | 1.75
CCOc1ccc(C(O)Cn2c(=N)n(CCN3CCCCC3)c3ccccc32)cc1.Cl (stereo not drawn) | -77.2
CCOC(=O)N1CCN(S(=O)(=O)c2ccc(C(=O)N(CCCN(C)C)c3nc4ccc(OC)cc4s3)cc2)CC1.Cl | -73.5
N#Cc1ccc(NC(=S)NC(=O)CCc2ccc(S(=O)(=O)N3CCOCC3)cc2)cc1 | 0.205
CC(=O)NC(Cc1ccc(F)cc1)C(=O)O (stereo not drawn) | -24.1
CCCCCCSc1cc(C)nc2ncnn12 | -42.9
CCC1Oc2ccc(C)cc2N(CC(=O)NC2CCCCC2)C1=O (stereo not drawn) | 5.8
Cc1c(C(=O)Nc2ccncc2)sc2nc(-c3ccc(F)cc3)cn12 | -8.24
CCN(CC(=O)Nc1cc(Cl)ccc1-n1cncn1)Cc1nc2ccccc2c(=O)[nH]1 | -60.3
COC(=O)C1=C(C)N(c2cccc(C(C)=O)c2)C(=O)C1 | 7.45
Cc1cccn2c(=O)c3cc(C(=O)NC4CCCC4)c(=N)n(CCCN4CCOCC4)c3nc12 | -74.7
CCn1c(SCC(=O)Nc2nc(C)c(C)s2)nnc1-c1cccnc1 | -26.2

Compound | hERG current change (%, negative = inhibition) at 10uM [%]
CC#CC(=O)N1CCC(C(=O)Nc2ccc(Oc3ccccc3)nc2)CC1 | 1.55
CC(=O)Nc1ccc(/C=N/NC(=O)CCN2CCN(c3ccccc3)CC2)cc1 | -2.3
COc1ccc(N(C(=O)c2ccc(Cl)cc2)C2=CC3CCC(C2)N3C)cc1.Cl (stereo not drawn) | -82
O=C(Nc1ccc(CN2CCCCC2)cc1)c1cc(Br)ccc1Cl | -20.3
CCOC(=O)C1CCN(C(=O)CSc2cc(=O)n(CC)c3ccccc23)CC1 | -29.4
COc1cccc(C(=O)Nc2cccc(-c3nnc(-c4ccccc4)o3)c2)c1 | -4.18
COc1ccc(-c2nc3cccc(C)n3c2NCc2ccco2)cc1OC | -42.2
COc1cc(NC(=O)Nc2ccc3c(c2)OCO3)cc(OC)c1OC | 31.4
Cc1ccc(/C=C(\C#N)C(=O)NCc2ccco2)o1 | 3.84
COc1cccc(-c2nn(-c3ccc(C)cc3)cc2C(=O)NCC2CCCO2)c1 (stereo not drawn) | -62.2
COc1cc(CNCCCN2CCOCC2)cc(Br)c1OCc1ccc(Cl)cc1.Cl | -35.5
COc1ccc(F)c(CN2CCN(CCc3ccccc3)C(CCO)C2)c1 (stereo not drawn) | -55.9
COc1ccc(N2CSC3=C(C#N)C(c4ccc(OC)c(OC)c4)CC(=O)N3C2)c(OC)c1 (stereo not drawn) | -47.5
CC1CCC2(CC1)NC(=O)N(NC(=O)c1cccs1)C2=O (stereo not drawn) | 9.08
COc1ccc(S(=O)(=O)N2CCN(CC(=O)c3ccc(O)c(O)c3)CC2)cc1 | -45
Clc1ccc(N2CCN(Cc3ccc(Br)o3)CC2)cc1 | 7.93
COC(=O)c1ccc(CN2CCCC(C(=O)Nc3cccc(-n4cnnn4)c3)C2)cc1 (stereo not drawn) | -47.7
CN=c1scc(-c2ccccc2F)n1/N=C(\C)c1cccnc1 | -28.9
CCCC(=O)N1CCN(c2nc3ccc(Br)cc3s2)CC1 | -71
COc1cccc(NC(=O)N(CCN(C)C)C(C)c2cccnc2)c1 (stereo not drawn) | -20.7
O=S(=O)(Nc1ccccc1F)c1ccc(Cl)nc1 | 5.63

Compound | hERG current change (%, negative = inhibition) at 10uM [%]
C=CCOC(=O)/C(=C\c1cccc2ccccc12)NC(=O)c1ccccc1 | -9.44
Cc1ccc(CSc2nnc(-c3cccc(S(=O)(=O)N4CCOCC4)c3)n2CC(C)C)cc1 | -29.5
C=CCc1ccc(OCCn2cncn2)c(OC)c1 | 7.93
COC(=O)CP(=O)(c1ccccc1)c1ccccc1 | 15.2
CCCN1CCC(=O)N([C@H](CSc2ccc(Br)cc2)Cc2ccccc2)CC1 | -71.2
CCN(CC)c1ccc(C=O)c(OC)c1 | -9.16
O=C(/C=C/c1ccccc1)NC1CC2CCCC(C1)N2Cc1ccccc1 (stereo not drawn) | -69.7
Cc1ccc(/C=N/NC(=O)c2ccc(Cn3cc([N+](=O)[O-])cn3)o2)cc1 | -65
O=C(CN1C(=O)c2ccc([N+](=O)[O-])cc2C1=O)NCc1ccco1 | 12.4
CC(/C=C/c1ccco1)=N/NC(=O)OC(C)(C)C | 3.46
O=C(c1ccc(F)c(F)c1)N1CCCc2ccccc21 | 0.0993
CCOC(=O)C1C(c2cccc(F)c2)NC(=S)NC1(O)C(F)(F)F (stereo not drawn) | -14.4
Cl.O=C(CN1CCN(C2CCCCC2)CC1)Nc1ccccc1N1CCCCC1 | -66.2
COc1ccc(CN2CCC(=O)N([C@H](CO)c3ccccc3)CC2)cc1 | 13.3
O=C(COc1ccc(F)cc1)c1ccc2c(c1)CCCC2 | -5.65
COc1cc(C)nc(N2CCCC(C(=O)Nc3cc(Cl)ccc3OC)C2)n1 (stereo not drawn) | 9.96
COc1ccccc1CCNC(=O)C(=O)NCCC1CCCCN1S(=O)(=O)c1cccs1 (stereo not drawn) | -6.92
CCc1c(C)[nH]c2nc3ccccc3n2c1=O | 4.86
COc1ccc(C)cc1S(=O)(=O)N(CC(=O)N1CCCC1)c1ccccc1 | -37.9
O=C(O)c1ccc(Cl)c(S(=O)(=O)N(Cc2ccccc2)c2ccccc2)c1 | 7.76
CN1CCC(=O)N(CCSc2ccccc2)CC1 | -3.36

Compound | hERG current change (%, negative = inhibition) at 10uM [%]
CCN1CCCC1CNC(=O)c1cc2c(C)nc3ccccc3c2o1 (stereo not drawn) | -12
O=S(=O)(c1cccc2nonc12)N1CCN(c2ccccc2F)CC1 | 4.42
CCOc1ccc(S(=O)(=O)N2CCN(S(=O)(=O)c3ccc(C(C)=O)cc3)CC2)cc1 | 0.493
C(=C\c1ccccc1)/C=N/Nc1nc(N2CCOCC2)nc(N2CCOCC2)n1 | -9.68
CC(C)N(CCCNC(=O)Cn1ncc2c([nH]c3ccccc32)c1=O)Cc1ccccc1 | -48.1
Cn1c(CCCOc2ccc(Cl)cc2Cl)nnc1SCC(=O)Nc1cccc(F)c1 | -3.24
O=[N+]([O-])/C=C/c1cn(Cc2ccc(Cl)cc2)c2ccccc12 | 2.65
COc1ccc2nc(N3CCCC(C(=O)NCCCN4CCN(C)CC4)C3)sc2c1 (stereo not drawn) | 1.67
COc1ccc(C/C(N)=N/OC(=O)c2cccs2)cc1 | 12.8
Cc1ccc(S(=O)(=O)NC(=O)COc2ccccc2C)c(C)c1 | -21.9
CN(C)c1ccc(/C=C/c2nc3ccccc3s2)cc1 | 17.7
N#CC1CCCc2c1[nH]c1ccc([N+](=O)[O-])cc21 (stereo not drawn) | 12.5
CC1CCCC(C)N1CCCNC(=O)c1cc2c(s1)-c1ccccc1OC2 (stereo not drawn) | -69.9
CC(C)(C)c1ccc(C(=O)C2CCCN(C(=O)C3CCOCC3)C2)cc1 (stereo not drawn) | -7.14
O=C(CN1CCC(n2nnc3cc(C(F)(F)F)ccc32)CC1)Nc1ccc2c(c1)OCCO2 | -36.5
COc1cc2nc(SCc3ccc(F)cc3)n(Cc3cccs3)c(=N)c2cc1OC | 0.564
Cc1cc(Br)ccc1OCCN1CC(C)OC(C)C1.O=C(O)C(=O)O (stereo not drawn) | -17.8
CCOC(=O)c1cccc(S(=O)(=O)N2CCCC2)c1 | 8.7
